SMILES strings stand for the structures. Records with an inconclusive call do not appear. Active and inactive are the calls of the source. The call rests on the fitted dose curve; in most records, active means well fitted inhibition curve with a large enough effect; inconclusive means small, poorly fitted or top-dose-only effect; inactive means no such curve, though single readings can be large or run the other way.
On the % scale 0 is the no-effect control and ±100 the full control effect; potency means the concentration at half of the fitted maximal effect.

Chain of Cytochrome P450 2C19 (Homo sapiens) (P33261 whole entry, looked up): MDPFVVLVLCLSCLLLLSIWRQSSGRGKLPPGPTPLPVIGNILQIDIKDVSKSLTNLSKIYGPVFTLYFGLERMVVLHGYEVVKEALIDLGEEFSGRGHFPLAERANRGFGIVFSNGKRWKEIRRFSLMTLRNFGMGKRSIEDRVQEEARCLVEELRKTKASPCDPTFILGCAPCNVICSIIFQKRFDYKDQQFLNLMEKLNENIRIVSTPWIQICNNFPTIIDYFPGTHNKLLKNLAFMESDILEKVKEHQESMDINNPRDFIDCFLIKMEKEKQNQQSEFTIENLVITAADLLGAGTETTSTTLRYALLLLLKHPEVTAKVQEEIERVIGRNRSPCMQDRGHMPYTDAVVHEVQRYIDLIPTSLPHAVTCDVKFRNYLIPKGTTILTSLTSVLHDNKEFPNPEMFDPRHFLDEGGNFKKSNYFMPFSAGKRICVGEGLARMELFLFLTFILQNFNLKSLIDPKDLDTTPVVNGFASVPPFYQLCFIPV

For this test, the target named is Cytochrome P450 2C19 (Homo sapiens) (UniProt P33261). The test can be described thus: qHTS Assay for Inhibitors and Substrates of Cytochrome P450 2C19 (AID 899). Further: nearly all actives have a fitted effect of over 60% in size. The note with it: recombinant CYP2C19, luciferin-H EGE luminescence; series mostly up to 11.4 µM; activity, negative = inhibition: at the top concentration. The essentials:
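5 nM human CYP2C19 with 10uM Luciferin-H EGE (at KM) in 50mM KPO4, compound preincubated 10 min at 37C, then NADPH regeneration for 60 min at 37C. Luciferin read by luminescence after detection reagent; normalized to 57uM ketoconazole as full inhibition.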
In general terms: In qHTS, concentration-response curves come from the screen itself.
On to `O=C1[C@@H]2[C@H]3[C@H](O)[C@H](O)C/C(=N/OC[C@@H](O)COCc4ccco4)[C@H]3CC[C@H]2C(=O)N1c1ccc(F)cc1F`, for which the “activity, negative = inhibition” value was 63.6% (inactive).

Consider `C=CCc1cccc(C2C(C)CCC3C(=O)N4C(CCC(C)C4c4cccc(CC=C)c4)C(=O)N32)c1` (stereo not given), for which the “activity, negative = inhibition” value is -22.6% (inactive).

As to `C/C=C/OC(=O)NC(c1ccccc1)[C@]1(C(C)=O)CCCC1=O` (stereo not given in full), the Potency is 199 nM (active).

`CC(=O)OC[C@@H]1O[C@@H](O/N=C2/C[C@@H](O)[C@@H](O)[C@@H]3[C@@H]4C(=O)N(c5cccc(Oc6ccccc6)c5)C(=O)[C@H]4CC[C@H]23)[C@H](OC(C)=O)[C@H](OC(C)=O)[C@@H]1OC(C)=O`: the “activity, negative = inhibition” value was 45.9% (inactive).

Take `CCC12C=C(/C=C/c3ccccc3)C(CC)(C1)C(c1ccccc1)CC2=O` (stereo not given): the Potency is 5010 nM (active).

`C/C(CCN1CCc2nc(-c3ccccc3)c(-c3ccccc3)cc2C1)=N\OC[C@@H](C)[C@H](OCc1ccccc1)C(C)C`: the Potency was 1580 nM (active).

Turning to `CO[C@@H]1COC(=O)C/C=C\[C@H](C)COC(=O)[C@H](Cc2ccccc2)NC(=O)C/C=C\[C@H]1C`, the Potency was 2510 nM (active).

Consider `C[C@@H]1/C=C\CC(=O)OC[C@H](C)C(=O)N[C@@H](Cc2ccccc2)C(=O)OC1`, for which the “activity, negative = inhibition” value is 59% (inactive).

On to `C[C@@H]1O[C@H]2C3=C(C(=O)[C@H]4O[C@@H]4[C@H]3O)[C@@H]1[C@@H]1[C@@H](C)OC=C3[C@H](O)[C@H]4O[C@@H]4/C(=N\OCc4ccccc4)[C@]312`, for which the Potency is 631 nM (active).

For the molecule `CC1CCC2C(=O)OC(CN3C(=O)c4ccccc4C3=O)CN2C1c1ccc(Br)cc1` (stereo not given), the “activity, negative = inhibition” value is 4.42% (inactive).

On to `CCCCCCCC#Cc1ccccc1C(NC(=O)OC)C(C(=O)OC)C(=O)OC` (stereo not given), for which the Potency was 2510 nM (active).

Regarding `CC/C=C\CC[C@H](OC(=O)c1ccc(Br)cc1)C1=CCCCC1=O`, the Potency is 2000 nM (active).

Regarding `COC(=O)[C@@H]1CC[C@H](C)[C@@H](c2ccc(C)cc2)N1C(=O)c1ccc(/C=N\OC[C@@H]2O[C@H](c3ccccc3)C=C[C@@H]2Oc2ccc(OC)cc2)cc1`, the Potency is 50.1 nM (active).

On to `O=C1[C@@H]2[C@H]3[C@H](O)[C@H](O)C/C(=N/OC[C@@H](O)COCc4ccco4)[C@@H]3CC[C@H]2C(=O)N1c1ccc(F)cc1F`, for which the “activity, negative = inhibition” value was 45.6% (inactive).

Regarding `CC(=O)OC[C@@H]1O[C@H](C/C=N\OCC[C@H]2C=C[C@H](OC(C)=O)[C@@H](COC(C)=O)O2)C=C[C@@H]1OC(C)=O`, the “activity, negative = inhibition” value is 81.5% (inactive).

For the origin of these results see PubChem BioAssay (NCATS).
